This note sets out measurements from the OligoGym collection.
Note: reference of the scale not given here.

In the first test the target is SLC9A10. The experiment in a line: pooled miR-30 sensor sort-seq; sequence = guide strand. The settings on record: shRNA.
TATATGAACAAATTCCACCCAC: the sensor-assay potency score (higher = more potent) is -0.00398.
Regarding TATCGGAAAATCTTTCTCCTTT, the sensor-assay potency score (higher = more potent) is -0.118.
As for TACAGTTGAACTTTGTCCCCAG, the sensor-assay potency score (higher = more potent) came out at 0.193.
Sequence TTCGTAACAGACAATCTTCTAC had a sensor-assay potency score (higher = more potent) of 0.0134.
On the same count and under the same terms, the result for TAACATTTCTTTCTTCTTGAAT reads -0.801; that for TAGTCTGTGTCAATTATCGGAA, -0.585.
As to TTTATGTTTAGGAACAAACTTT, the sensor-assay potency score (higher = more potent) is -0.563.
Regarding TTGAAATGTGCAACAAACCGAT, the sensor-assay potency score (higher = more potent) came to 0.415.

A further test concerns the target SLC9A5. Described as above. The note with it: shRNA.
Sequence AAGTTGTCAAAGAACAGCCTGC displayed a sensor-assay potency score (higher = more potent) of -0.191.
The sequence TTACTTTCCGAGACAGGTGAAA yielded a sensor-assay potency score (higher = more potent) of -0.787.
Same read-out and setting: the result for TTGTCAAAGAACAGCCTGCTAG reads -0.67; that for TTAAGCAACAGGCCTGAACTGA, -1.07; that for TTGAACTGGATGCACCAGTGGG, -0.899.
TTCTGCTGGAAGACCTCCTTGT displayed a sensor-assay potency score (higher = more potent) of 0.342.
Still for that read-out and setting: the result for AAGGTCTAGACTTAGACCCAGA reads -1.07.
Still for that read-out and setting: the result for TATCACAGCAGCTGTGTCCTGA reads 0.318.
The same measure, in the same setting: the value for TTCTCTGTCTCTGAACTGTCGC was -0.349.
Turning to TAGAGCGTGGATCAGAAGGTAG, the sensor-assay potency score (higher = more potent) is -0.999.
TCTGTCTCTGAACTGTCGCTCT: the sensor-assay potency score (higher = more potent) turned out to be 0.00832.
On the same count and under the same terms, the result for TACAAGTCCAGCCTGCTGCAAG reads -0.602.
